# Assay results from publication PMC4336329 (PLoS ONE, 2015).
# Screen size: about 310,000 compounds; about 14,000 (4.5%) showed an effect of 50% or more. The effect is printed as a negative number. The entries come from a sample that favours strong results as a whole.
# Biological target: human ether-à-go-go-related gene (hERG) potassium channel (human, UniProt Q12809)
# Assay: primary screen, population patch clamp on CHO cells stably expressing hERG; higher = less effect of the substance
# 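Also: peak tail current of the secondary pulse compared with the same well before compound.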
# human ether-à-go-go-related gene (hERG) potassium channel, sequence (Q12809 whole entry, looked up): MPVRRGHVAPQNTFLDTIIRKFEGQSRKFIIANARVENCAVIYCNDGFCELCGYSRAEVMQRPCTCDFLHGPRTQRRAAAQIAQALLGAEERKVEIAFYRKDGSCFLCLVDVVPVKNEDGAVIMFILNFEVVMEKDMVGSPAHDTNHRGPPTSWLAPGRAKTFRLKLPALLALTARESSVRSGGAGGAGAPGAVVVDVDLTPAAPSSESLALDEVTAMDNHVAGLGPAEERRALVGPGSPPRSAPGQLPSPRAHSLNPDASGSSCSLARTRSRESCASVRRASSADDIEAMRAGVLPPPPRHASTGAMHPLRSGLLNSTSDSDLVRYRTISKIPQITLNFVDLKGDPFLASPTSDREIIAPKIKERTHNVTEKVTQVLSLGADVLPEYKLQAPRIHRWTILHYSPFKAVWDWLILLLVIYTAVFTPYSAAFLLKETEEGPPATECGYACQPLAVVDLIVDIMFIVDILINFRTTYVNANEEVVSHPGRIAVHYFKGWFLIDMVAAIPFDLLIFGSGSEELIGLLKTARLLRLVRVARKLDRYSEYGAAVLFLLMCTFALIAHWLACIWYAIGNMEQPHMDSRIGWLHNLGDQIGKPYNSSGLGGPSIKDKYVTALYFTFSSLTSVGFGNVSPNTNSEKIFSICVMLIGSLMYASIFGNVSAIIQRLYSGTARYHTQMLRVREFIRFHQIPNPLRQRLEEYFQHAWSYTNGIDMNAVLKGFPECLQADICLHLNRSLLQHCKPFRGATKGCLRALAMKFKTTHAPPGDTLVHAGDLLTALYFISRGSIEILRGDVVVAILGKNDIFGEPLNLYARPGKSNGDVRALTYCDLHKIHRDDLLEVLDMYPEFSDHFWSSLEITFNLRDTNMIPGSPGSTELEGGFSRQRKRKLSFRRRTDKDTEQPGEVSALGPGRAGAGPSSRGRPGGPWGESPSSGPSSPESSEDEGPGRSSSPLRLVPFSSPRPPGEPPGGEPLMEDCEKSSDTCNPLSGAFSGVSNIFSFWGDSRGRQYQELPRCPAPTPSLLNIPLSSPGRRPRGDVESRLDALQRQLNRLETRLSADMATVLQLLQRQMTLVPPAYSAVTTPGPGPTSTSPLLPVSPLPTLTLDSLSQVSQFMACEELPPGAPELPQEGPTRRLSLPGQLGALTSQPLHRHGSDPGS
row,Structure (SMILES),"hERG current change (%, negative = inhibition) at 10uM [%]"
1,COC(=O)c1cc(-c2ccccc2)sc1NC(=O)CN1C(=O)c2ccccc2C1=O,15.9
2,CN(Cc1ccccc1)C(=O)c1oc(=O)c2ccccc2c1-c1ccccc1,-13.1
3,Cc1cccc(NC(=O)Cc2c(F)cccc2Cl)n1,5.01
4,C/C(=N\NC(=O)CCC(=O)O)c1c(-c2ccccc2)c2cc(Br)ccc2[nH]c1=O,6.72
5,Cc1csc2ncnc(NC3CCN(Cc4ccccc4)CC3)c12,-65.5
6,CC(Cc1cnccn1)NCc1c(C(=O)N2CCCCCCC2)nc2ccc(Cl)cn12 (centres unmarked),-12.8
7,CC1CC(C)CN(Cc2nc(N)nc(Nc3ccccc3)n2)C1 (centres unmarked),-64.8
8,CC1CCN(S(=O)(=O)c2ccc3c(c2)N(CC(=O)NCCCN2C(C)CCCC2C)C(=O)CO3)CC1 (centres unmarked),17.3
9,O=C(NCC1CCCO1)C(=O)N/N=C/c1c(F)cccc1Cl (centres unmarked),8.04
10,Cc1ccc(-c2nc(C#N)c(N3CCC(C)CC3)o2)cc1,17.5
11,COc1cccc2cc(C(=O)NCc3ccccc3Cl)c(=O)oc12,6.78
12,O=C(CN1CCN(S(=O)(=O)N2CCCCC2)CC1)Nc1cc(Cl)ccc1Cl,10.7
13,O=C(CCCn1c(=O)c2sccc2n(Cc2ccc(F)cc2)c1=O)NCc1ccco1,-30.2
14,O=C(Nc1ccc2c(c1)OCO2)c1ccc(COc2ccc3c(c2)CCC3)o1,5.22
15,O=C(c1ccco1)N1CCN(C2=NS(=O)(=O)c3ccccc32)CC1,-3.13
16,Cc1cc(C)cc(NC(=S)NC2CC3CCCC(C2)N3Cc2cccs2)c1 (centres unmarked),-52.9
17,N#Cc1ccc(N2CCCNCC2)nc1,-88.5
18,Cc1nonc1NC(=O)CSc1nc2cc(Cl)ccc2c2c1CCCC2,2.15
19,COCc1cc(=O)[nH]c(Nc2nc(C)c3cc(OC)ccc3n2)n1,7.05
20,COc1ccc(Nc2nnc(-c3ccc(C(N)=O)cc3)c3ccccc23)cc1,-33.9
21,CCOC(=O)C1CCCN(Cc2nc(Cc3ccccc3Cl)no2)C1 (centres unmarked),-14.1
22,[Cl-].c1ccc(CC[C@@H]2CC[C@@H](CCc3ccccc3)N2)cc1,-66
23,O=C(O)[C@H](Cc1ccccc1)NC(=O)N1CCOCC1,-7.49

row,Structure (SMILES),"hERG current change (%, negative = inhibition) at 10uM [%]"
1,CC(=O)Nc1ccc(S(=O)(=O)Nc2nc(CN3CCOCC3)nc3sc4c(c23)CCCC4)cc1,-4
2,Cc1c(N=Nc2c(O)n(C)c(=O)n(C)c2=O)c(=O)n(-c2ccccc2)n1C,8.74
3,COc1ccc(C(=O)N2CCCC2)cc1S(=O)(=O)N1CCOCC1,-1.7
4,CCN(CC(=O)NC1CCS(=O)(=O)C1)S(=O)(=O)c1cc(C)ccc1C (centres unmarked),10.2
5,Cn1c(Cn2c(=O)sc3ccccc32)nnc1SCc1ccc(F)cc1,-21.6
6,c1ccc2sc(NC3=NCN(Cc4ccc5c(c4)OCO5)CN3)nc2c1,4.28
7,O=C(O)Cn1ccnc1,4.81
8,O=c1c2ccccc2nc2n1C(CSCc1cccc(C(F)(F)F)c1)CS2 (centres unmarked),-23.4
9,Cc1ccc(-c2nnc(N3CCN(C(=O)COc4ccccc4)CC3)c3ccccc23)cc1,-52.1
10,COc1ccc(N2CCN(CCC(O)c3ccc4ccccc4c3)CC2)cc1 (centres unmarked),-68.3
11,COc1ccc(C(=O)C2CCCN(Cc3cnc(N4CCOCC4)s3)C2)cc1F (centres unmarked),-47.6
12,CN(C)S(=O)(=O)N1CCN(c2ccnc3cc(Cl)ccc23)CC1,-76.2
13,Cc1sc2ncnc(N3CCC(C(=O)Nc4ccc(Cl)cc4Cl)CC3)c2c1C,-7.65
14,CC(C)=C(NC(=O)c1ccco1)C(=O)NCCc1nc2ccccc2[nH]1,1.12
15,O=C(c1ccc2c3c(cccc13)CC2)C1CCCN(Cc2ccncc2)C1 (centres unmarked),-51.5
16,Br.CCCCCCn1c2c(c(=N)c3c1CCC3)CCC2,-76.5
17,CC1(C)CC(=O)C(Sc2ccccc2)=C(O)C1,15.8
18,Cn1c(SCc2ccccc2C#N)nnc1-c1ccncc1,7.11
19,CCc1ccccc1NC(=S)N(CCCN1CCN(C)CC1)Cc1cccs1,-46
20,Cc1cccc(/C(N)=N/OC(=O)COc2ccc(Cl)c(C)c2)c1,13.2
21,Cc1ccc(Nc2cccccc2=O)cc1,-4.5
22,O=C(CN1CCN(Cc2ccccc2)CC1)N/N=C/c1cccs1,-22.9
23,COc1cc(C)c(S(=O)(=O)Nc2ccccc2F)cc1C,6.11

row,Structure (SMILES),"hERG current change (%, negative = inhibition) at 10uM [%]"
1,CC(C)CCNC(=O)CCn1nc(-c2ccc(Cl)cc2)ccc1=O,-54.6
2,CCC(/C=C1\Sc2ccc(OC)cc2N1CC)=C\c1sc2ccc(OC)cc2[n+]1CCCS(=O)(=O)[O-],15
3,COc1ccc(C)cc1NC(=O)c1ccc2c(SCC(=O)O)c3c(nc2c1)CCCC3,10.9
4,CCN(CC(=O)Nc1c(F)cccc1F)C(=O)c1cc([N+](=O)[O-])ccc1N1CCCCC1,-10.6
5,CN(CCOc1ccc(Cl)cc1)C(=O)C1CCN(C(=O)c2ccc(F)cc2)CC1,-69.9
6,COC(=O)c1ccc2c(=O)n(Cc3ccc(C(=O)NCCCN4CCC(C)CC4)cc3)c(=S)[nH]c2c1,7.54
7,Cc1cc(Br)c(S(=O)(=O)NCCN2CCOCC2)cc1C,7.8
8,O=C(c1cccs1)N1CCN(c2nc3c(F)cc(F)cc3s2)CC1,-50.1
9,CC(C)(C)c1ccc(C(=O)OCCN2CCCCC2)cc1.Cl,-47.6
10,O=C(CN(Cc1ccc(Cl)cc1)C(=O)CN1C(=O)COc2ccccc21)NC1CCCC1,15
11,COC(=O)c1ccc(N2CCN(C)CC2)c(NC(=O)c2ccc(-c3ccc(Cl)cc3)o2)c1,7.11
12,COc1ccc(C(=O)C2CCCN(Cc3ccc(C#CCCO)cc3)C2)cc1F (centres unmarked),-45.3
13,CC(=O)c1ccc(NC(=O)Nc2ccncc2)cc1,15.3
14,O=C(CN1CCOCC1)N/N=C/c1ccc(-c2ccc(C(=O)O)cc2)o1,-12
15,CC(C)(C)n1nnnc1SCC(=O)Nc1nn(-c2ccccc2)nc1C(N)=O,9.33
16,CCOc1ccccc1NC(=O)c1cccc(NC(=O)CC(c2ccccc2)c2ccccc2)c1,-67.1
17,O=C(COc1ccccc1)Nc1ccc(N2CCN(C(=O)c3ccco3)CC2)cc1,-53
18,COc1ccc(C(=O)NCc2nnc(SCC(=O)N3CCCCC3)o2)cc1,29.8
19,Cc1[nH]n(-c2ccc([N+](=O)[O-])cc2)c(=O)c1/C=N/N1CCOCC1,0.128
20,CCO.CCOC(=O)c1c(-c2ccccc2)oc2ccc(OC(C)C(=O)O)cc12 (centres unmarked),-15
21,Cc1cccc(NC(=O)CN(C)S(=O)(=O)c2ccc3c(c2)n(C)c(=O)c(=O)n3C)c1C,-7.72
22,O=C(CN1C(=O)c2ccc([N+](=O)[O-])cc2C1=O)NC1CCCCCC1,1.09
23,CSc1nnc(C)c(/C=C/NOCc2cccc(F)c2)n1,4.03

row,Structure (SMILES),"hERG current change (%, negative = inhibition) at 10uM [%]"
1,CCOC(=O)c1ccc(NS(=O)(=O)c2c(C)[nH]c(C)c2C(=O)N2CCCCC2)cc1,7.73
2,O=C(c1cc(=O)[nH]c2ccccc12)N1CCN(c2ccccc2)CC1,2.12
3,CC(C)c1ccc(NC(=O)CNC(=O)Cn2ccc3ccccc3c2=O)cc1,16.7
4,COc1ccc(N=C2CCCN2CC(N)=O)cc1.Cl,-0.486
5,CC(C)Cc1nnc(NC(=O)c2cc([N+](=O)[O-])ccc2N2CCOCC2)s1,-51.4
6,CSCC[C@H](NC(=O)Nc1cccc(C(F)(F)F)c1)C(=O)O,-0.0702
7,CCc1nn(CCCN2CCN(c3cccc(Cl)c3)CC2)c(=O)n1CCOc1ccccc1.Cl,-65
8,O=C(O)c1ccccc1Sc1ncnc2sccc12,9.7
9,Cc1ccc(C(=O)NCCc2nnc3ccc(SCC(=O)N4CCCCC4)nn23)cc1,4.02
10,O=C(O)C(Nc1nc(C(F)(F)F)nc2ccccc12)c1ccccc1 (centres unmarked),26.2
11,CC(=O)c1ccc(NC(=O)c2cc(C)nc3ccccc23)cc1,16.5
12,COc1ccc([N+](=O)[O-])cc1NCc1cccc([N+](=O)[O-])c1,-62.6
13,Cc1cc(C)c[n+](CC(=O)c2ccc(C)c([N+](=O)[O-])c2)c1.[Br-],-13.2
14,Cc1ccc(S(=O)(=O)N2CCC(C(=O)NN3CCCCC3)CC2)cc1,4.16
15,CCN(CC)CCOC(=O)CCc1cccc2ccccc12.O=C(O)C(=O)O,-42.6
16,Cc1sc(NC(=O)c2ccco2)c(C(c2ccc(F)cc2)N2CCN(C)CC2)c1C (centres unmarked),-68.1
17,CCCCNC(=O)c1ccc(N2CCOCC2)c(NS(=O)(=O)c2ccc(OC)cc2)c1,-40.4
18,CCc1cc(=O)oc2c(C)c(OCC(=O)NCCCN3CCOCC3)ccc12,-31.8
19,CNC(=O)CSc1nnc(-c2ccncc2)n1Cc1ccccc1,9.26
20,COc1ccc(C(=O)NCCc2nc3cc([N+](=O)[O-])ccc3n2C)cc1,-39.9
